# Values without a mark were called inactive. Results filed as inconclusive are left out. A call without a number means that no potency is given here. Active and inactive are the calls of the source. Unless noted, calls follow the shape of the full dose curve.
# Assays:
# [1] = Nuclear factor erythroid 2-related factor 2/antioxidant responsive element (Nrf2/ARE) small molecule agonists: qHTS cell viability counter screen in human keratinocytes (AID 1919968; active = well fitted curve in the direction sought with a large enough effect in the repeat runs; an effect the other way counts as inactive or inconclusive; also: nearly all actives have a fitted effect of over 55% in size; also: potency is read from the fitted curve at half-maximal effect)
# Summary of the method: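 Cytotoxicity was multiplexed with the Nrf2/ARE luciferase assay in the same wells. Stably transfected HaCaT keratinocytes were treated with test compounds for 23 h at 37 C. Cell viability was then measured by CellTiter-Fluor fluorescence.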
# [2] = molecular target: Gonadotropin-releasing hormone receptor (Homo sapiens) (UniProt P30968); test: Human gonadotropin-releasing hormone receptor (GnRHR) small molecule agonists, calcium flux assay in GnRHR-HEK293 cells (AID 1920063); also: nearly all actives have a fitted effect of over 35% in size
# Summary of the method: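 Agonist activity was measured as intracellular calcium flux in HEK293 cells engineered to stably express human GnRHR. After dye loading for 1 hour at 37 C, compounds in DMSO were added and fluorescence was followed for 3 minutes.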
# [3] = molecular target: KiSS-1 receptor (Homo sapiens) (UniProt Q969F8); test: Human kisspeptin (KISS1R) small molecule agonists, calcium flux assay in KISS1R-HEK293 cells (AID 1920064; active = well fitted curve in the direction sought with a large enough effect in the repeat runs; an effect the other way counts as inactive or inconclusive)
# Summary of the method: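 Agonist activity is monitored as intracellular calcium rise in engineered HEK293 cells carrying human KISS1R. Cells are dye-loaded for 1 h at 37 C before compound addition, and fluorescence is recorded for 3 min.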
# [4] = G protein-coupled receptor (GPCR) small molecule agonists, calcium flux assay: HEK293 wild type cell line counter screen (AID 1920065)
# Summary of the method: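 Seed cells, incubate 18 h (37 C, 5% CO2); add calcium dye, 1 h at 37 C; pin-transfer compounds, ATP control or DMSO; read fluorescence 480/540 nm each second for 3 min.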
# [5] = p53 small molecule agonists, cell-based qHTS assay with human liver microsomes (AID 1963577);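 also: p53 response element beta-lactamase reporter cells with liver microsomes plus NADPH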
# Summary of the method: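 Reporter activation was measured by LiveBLAzer fluorescence intensity in p53RE-bla cells, which had been exposed to compounds for 16 h at 37 C alongside 0.5 mg/mL human liver microsomes and 0.5 mg/mL NADPH (final concentrations).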
# [6] = p53 small molecule agonists, cell-based qHTS assay with rat liver microsomes (AID 1963578)
# Summary of the method: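 Compound in DMSO added to p53RE-bla cells 5 h post-plating; rat microsomes/NADPH 0.5 mg/mL final; 16 h, 37 C; LiveBLAzer 2 h RT.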
# [7] = p53 small molecule agonists, cell-based qHTS assay with human liver microsomes: qHTS cell viability counter screen (AID 1963579); also: nearly all actives have a fitted effect of over 45% in size
# Summary of the method: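 HLM-supplemented (0.5 mg/mL final) and NADPH-supplemented (0.5 mg/mL final) p53RE-bla cultures, 4,000 cells per well, were dosed with compounds in DMSO for 16 h at 37 C; luminescent ATP detection (CellTiter-Glo, 30 min, room temperature) quantified surviving cells.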
# [8] = p53 small molecule agonists, cell-based qHTS assay with rat liver microsomes: qHTS cell viability counter screen (AID 1963580); also: nearly all actives have a fitted effect of over 45% in size
# Summary of the method: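 Counter screen for cytotoxicity under metabolic activation: rat liver microsomes and NADPH, 0.5 mg/mL final each, added with compounds to p53RE-bla HCT-116 cells; 16 h at 37 C, then ATP luminescence read.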
# [9] = p53 small molecule agonists, cell-based qHTS assay: qHTS cell viability counter screen (AID 1963581); also: nearly all actives have a fitted effect of over 45% in size
# Summary of the method: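 Viability was counter-screened in parallel with the p53 agonist reporter by measuring intracellular ATP luminescence in the same HCT-116 p53RE-bla wells after 16 h compound treatment at 37 C.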
# [10] = p53 small molecule agonists, cell-based qHTS assay (AID 1963582; active = well fitted activation curve with a large enough effect in the signal ratio in the repeat runs, not every such curve was filed as active; the % refers to the signal ratio; also: potency is read from the fitted curve at half-maximal effect)
# Summary of the method: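 Cells carrying a p53-responsive bla reporter are treated with test compounds for 16 h at 37 C; beta-lactamase activity is then detected with LiveBLAzer B/G FRET substrate after 2 h at room temperature.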
# [11] = molecular target: 5-hydroxytryptamine receptor 2A (Homo sapiens) (UniProt P28223); test: 5-hydroxytryptamine receptor 2A (HTR2A) small molecule agonists, cell-based qHTS assay (AID 1963587); also: nearly all actives have a fitted effect of over 30% in size
# Summary of the method: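 HTR2A-CHO cells, plated 18 h at 37 C/5% CO2, dye-loaded 1 h at 37 C; compounds in DMSO added by pin tool (agonist mode). Intracellular calcium flux read as kinetic fluorescence on FDSS over 2 min at 1 s intervals.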
# [12] = molecular target: Muscarinic acetylcholine receptor M1 (Homo sapiens) (UniProt P11229); test: Cholinergic receptor muscarinic 1 (CHRM1) small molecule antagonists, cell-based qHTS assay (AID 1963588); also: nearly all actives have a fitted effect of over 40% in size
# Summary of the method: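 Compounds were tested at 15 concentrations in three independent runs. Dye-loaded CHRM1-CHO cells were exposed 5 min at room temperature before stimulation by acetylcholine added at 50nM. Intracellular calcium was read kinetically on FDSS for 3 min.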
# [13] = molecular target: Muscarinic acetylcholine receptor M1 (Homo sapiens) (UniProt P11229); test: Cholinergic receptor muscarinic 1 (CHRM1) small molecule agonists, cell-based qHTS assay (AID 1963589); also: nearly all actives have a fitted effect of over 35% in size
# Summary of the method: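 Cells were plated and incubated 18 h at 37 C/5% CO2, loaded with calcium dye for 1 h at 37 C, then treated with compounds in DMSO. Fluorescence was recorded kinetically at 1 sec intervals.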
# [14] = molecular target: Beta-2 adrenergic receptor (Homo sapiens) (UniProt P07550); test: Adrenergic beta2 receptor (ADRB2) small molecule antagonists, cell-based qHTS assay (AID 1963592); also: series mostly up to about 92 µM; nearly all actives have a fitted effect of over 50% in size
# Summary of the method: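 Assay format: CHO-ADRB2 cells, 18-20hr seeding at 37C/5% CO2, then compound plus 1nM isoproterenol agonist mix for 0.5hr RT. Homogeneous time-resolved fluorescence cAMP detection after 1hr, expressed as 665/615 nm ratio.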
# [15] = molecular target: D(2) dopamine receptor (Homo sapiens) (UniProt P14416); test: Dopamine D2 receptor (DRD2) small molecule agonists, cell-based qHTS assay (AID 1963594); also: nearly all actives have a fitted effect of over 35% in size
# Summary of the method: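 HEK293 cells stably expressing DRD2 were cultured 24 h at 37 C, then given Ro20-1724 (0.1 mM final) and compounds for 10 min at room temperature. NKH477 (200nM) was then added for 30 min. cAMP was read by HTRF.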
# [16] = molecular target: D(2) dopamine receptor (Homo sapiens) (UniProt P14416); test: Dopamine D2 receptor (DRD2) small molecule antagonists, cell-based qHTS assay (AID 1963595; active = well fitted inhibition curve with a large enough effect in the signal ratio in the repeat runs, with a control signal flat; the % refers to the signal ratio)
# Summary of the method: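 DRD2-HEK293; 0.1 mM Ro20-1724; cpd 10 min RT; NKH477 200 nM + quinpirole 12 nM, 30 min RT; HTRF cAMP (cAMP-d2/anti-cAMP cryptate), 665/620 nm ratio after 1 h.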
# [17] = cAMP Responsive Elements (CRE) small molecule agonists, cell-based qHTS assay (AID 1963590)
# Summary of the method: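 Cells carrying a CRE-driven beta-lactamase reporter (HEK 293T) are seeded, incubated overnight (18 h), and treated with test compounds for 3 h at 37 C; reporter activity is then detected with a FRET substrate after 2 h at room temperature.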
# [18] = cAMP Responsive Elements (CRE) small molecule antagonists, cell-based qHTS assay (AID 1963591; active = well fitted inhibition curve with a large enough effect in the signal ratio in the repeat runs, not every such curve was filed as active; the % refers to the signal ratio)
# Summary of the method: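 Cells (CRE-bla HEK 293T, DMEM with 10% dialyzed FBS and 25 mM HEPES) are seeded and incubated 18 h. Compounds are added with NKH477 agonist at 0.25 uM final for 3 h, then FRET substrate for 2 h.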
# [19] = molecular target: Beta-2 adrenergic receptor (Homo sapiens) (UniProt P07550); test: Adrenergic beta2 receptor (ADRB2) small molecule agonists, cell-based qHTS assay (AID 1963593);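 also: CHO cells stably overexpressing human ADRB2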
# Summary of the method: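 CHO cells stably over-expressing ADRB2 were plated overnight at 37C, then dosed with compounds plus a stimulation mix containing 100uM IBMX and 25uM Ro-20-1724 for 0.5hr at room temperature. cAMP was measured by HTRF competition, 1hr.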
# [20] = molecular target: 5-hydroxytryptamine receptor 2A (Homo sapiens) (UniProt P28223); test: 5-hydroxytryptamine receptor 2A (HTR2A) small molecule antagonists, cell-based qHTS assay (AID 1963586); also: nearly all actives have a fitted effect of over 45% in size
# Summary of the method: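 CHO cells stably expressing human HTR2A were plated for 18 h at 37 C, then loaded with calcium dye for 1 h. Compounds were preincubated 5 min at room temperature before DOI (4 nM solution) was added. Kinetic fluorescence was read for 3 min.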
# KiSS-1 receptor (Homo sapiens), sequence (Q969F8 whole entry, looked up): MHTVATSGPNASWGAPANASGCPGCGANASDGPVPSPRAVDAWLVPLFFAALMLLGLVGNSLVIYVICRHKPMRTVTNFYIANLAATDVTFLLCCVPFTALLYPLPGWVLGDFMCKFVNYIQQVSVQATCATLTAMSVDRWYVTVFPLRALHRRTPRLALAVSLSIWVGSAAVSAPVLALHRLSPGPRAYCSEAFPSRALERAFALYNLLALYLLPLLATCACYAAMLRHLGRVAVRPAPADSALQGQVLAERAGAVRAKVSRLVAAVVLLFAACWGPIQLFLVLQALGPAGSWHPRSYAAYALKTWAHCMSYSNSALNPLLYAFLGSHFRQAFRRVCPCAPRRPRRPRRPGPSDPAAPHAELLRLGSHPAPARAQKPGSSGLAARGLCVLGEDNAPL
# Gonadotropin-releasing hormone receptor (Homo sapiens), sequence (P30968 whole entry, looked up): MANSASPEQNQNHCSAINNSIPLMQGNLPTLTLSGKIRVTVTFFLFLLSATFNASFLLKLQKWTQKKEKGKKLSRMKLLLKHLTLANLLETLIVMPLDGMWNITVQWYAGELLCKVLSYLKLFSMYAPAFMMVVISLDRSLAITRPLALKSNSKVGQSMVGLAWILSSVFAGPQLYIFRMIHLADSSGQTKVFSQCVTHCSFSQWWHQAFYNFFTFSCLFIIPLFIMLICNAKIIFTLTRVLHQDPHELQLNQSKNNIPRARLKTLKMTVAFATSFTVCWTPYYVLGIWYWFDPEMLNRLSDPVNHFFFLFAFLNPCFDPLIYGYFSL
# Beta-2 adrenergic receptor (Homo sapiens), sequence (P07550 whole entry, looked up): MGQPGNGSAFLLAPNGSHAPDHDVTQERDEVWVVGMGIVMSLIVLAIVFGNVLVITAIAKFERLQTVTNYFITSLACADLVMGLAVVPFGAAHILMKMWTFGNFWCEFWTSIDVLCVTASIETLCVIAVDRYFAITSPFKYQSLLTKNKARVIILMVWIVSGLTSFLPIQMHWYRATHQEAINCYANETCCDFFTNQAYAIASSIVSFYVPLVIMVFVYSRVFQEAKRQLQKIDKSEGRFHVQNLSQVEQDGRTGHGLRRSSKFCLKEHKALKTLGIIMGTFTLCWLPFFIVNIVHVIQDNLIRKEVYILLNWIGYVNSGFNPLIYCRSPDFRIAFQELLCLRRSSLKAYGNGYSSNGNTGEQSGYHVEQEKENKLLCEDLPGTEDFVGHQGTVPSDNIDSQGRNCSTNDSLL
# Muscarinic acetylcholine receptor M1 (Homo sapiens), sequence (P11229 whole entry, looked up): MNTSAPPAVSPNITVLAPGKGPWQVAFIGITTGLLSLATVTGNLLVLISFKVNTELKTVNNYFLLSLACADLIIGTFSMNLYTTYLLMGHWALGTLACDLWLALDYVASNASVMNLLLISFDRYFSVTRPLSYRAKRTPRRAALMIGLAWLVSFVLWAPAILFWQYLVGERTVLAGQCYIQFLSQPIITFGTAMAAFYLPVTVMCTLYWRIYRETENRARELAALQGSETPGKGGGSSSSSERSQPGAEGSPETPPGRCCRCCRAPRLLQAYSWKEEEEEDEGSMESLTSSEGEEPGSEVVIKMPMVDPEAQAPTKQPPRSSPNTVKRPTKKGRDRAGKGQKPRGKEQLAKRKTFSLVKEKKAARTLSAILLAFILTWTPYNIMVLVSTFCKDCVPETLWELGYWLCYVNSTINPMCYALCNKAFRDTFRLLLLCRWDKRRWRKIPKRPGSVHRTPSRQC
# D(2) dopamine receptor (Homo sapiens), sequence (P14416 whole entry, looked up): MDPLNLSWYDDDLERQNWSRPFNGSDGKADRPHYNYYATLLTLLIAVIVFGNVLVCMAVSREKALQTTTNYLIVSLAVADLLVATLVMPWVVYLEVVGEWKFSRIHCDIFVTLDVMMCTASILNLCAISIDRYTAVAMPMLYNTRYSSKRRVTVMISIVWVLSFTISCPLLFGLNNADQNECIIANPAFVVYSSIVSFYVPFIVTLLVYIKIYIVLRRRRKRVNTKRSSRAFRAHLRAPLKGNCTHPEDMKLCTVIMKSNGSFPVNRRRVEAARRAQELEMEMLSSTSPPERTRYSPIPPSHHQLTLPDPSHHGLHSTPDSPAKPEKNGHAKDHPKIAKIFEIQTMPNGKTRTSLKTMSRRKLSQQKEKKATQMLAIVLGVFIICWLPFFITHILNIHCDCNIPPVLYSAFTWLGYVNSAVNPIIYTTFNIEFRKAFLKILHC
# 5-hydroxytryptamine receptor 2A (Homo sapiens), sequence (P28223 whole entry, looked up): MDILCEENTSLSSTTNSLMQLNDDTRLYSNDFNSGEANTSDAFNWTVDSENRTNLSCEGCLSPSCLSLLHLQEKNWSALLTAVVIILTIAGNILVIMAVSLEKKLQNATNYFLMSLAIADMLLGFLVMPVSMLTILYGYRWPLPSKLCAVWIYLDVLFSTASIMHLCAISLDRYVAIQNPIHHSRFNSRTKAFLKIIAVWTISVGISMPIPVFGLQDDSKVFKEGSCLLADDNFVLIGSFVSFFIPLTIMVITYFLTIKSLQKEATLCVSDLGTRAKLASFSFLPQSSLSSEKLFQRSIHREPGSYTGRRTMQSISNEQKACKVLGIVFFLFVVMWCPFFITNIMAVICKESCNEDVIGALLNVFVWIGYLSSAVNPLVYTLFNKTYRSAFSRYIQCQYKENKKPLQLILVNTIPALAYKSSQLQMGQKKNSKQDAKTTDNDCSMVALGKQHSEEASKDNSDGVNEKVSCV
smiles,measurement,setting,value
O=C(NOCC1CC1)c1ccc(F)c(F)c1Nc1ccc(I)cc1Cl,Potency,[1],29.8 µM (active)
same,Potency,[2],inactive
same,Potency,[3],inactive
same,Potency,[4],inactive
same,Potency,[5],inactive
same,Potency,[6],inactive
same,Potency,[7],inactive
same,Potency,[8],inactive
same,Potency,[9],inactive
same,Potency,[10],19.9 µM (active)
same,Potency,[11],inactive
same,Potency,[12],inactive
same,Potency,[13],inactive
same,Potency,[14],inactive
same,Potency,[15],inactive
same,Potency,[16],inactive
CCc1cccc(N(C)C(N)=Nc2cccc3ccccc23)c1,Potency,[1],inactive
same,Potency,[2],inactive
same,Potency,[3],inactive
same,Potency,[4],inactive
same,Potency,[5],inactive
same,Potency,[6],inactive
same,Potency,[7],inactive
same,Potency,[8],inactive
same,Potency,[9],inactive
same,Potency,[10],inactive
same,Potency,[11],inactive
same,Potency,[12],inactive
same,Potency,[13],inactive
same,Potency,[17],inactive
same,Potency,[18],inactive
same,Potency,[14],inactive
same,Potency,[19],inactive
same,Potency,[15],inactive
same,Potency,[16],inactive
COc1cc(/C=C/c2ccccc2)oc(=O)c1,Potency,[1],inactive
same,Potency,[2],inactive
same,Potency,[3],inactive
same,Potency,[4],inactive
same,Potency,[5],inactive
same,Potency,[6],inactive
same,Potency,[7],inactive
same,Potency,[8],inactive
same,Potency,[9],inactive
same,Potency,[20],inactive
same,Potency,[11],inactive
same,Potency,[12],inactive
same,Potency,[13],inactive
same,Potency,[14],inactive
same,Potency,[15],inactive
same,Potency,[16],inactive
S=c1nccc[nH]1,Potency,[1],inactive
same,Potency,[2],inactive
same,Potency,[3],inactive
same,Potency,[4],inactive
same,Potency,[5],inactive
same,Potency,[6],inactive
same,Potency,[7],inactive
same,Potency,[8],inactive
same,Potency,[9],inactive
same,Potency,[10],inactive
same,Potency,[11],inactive
same,Potency,[12],inactive
same,Potency,[13],inactive
same,Potency,[17],inactive
same,Potency,[18],inactive
same,Potency,[14],inactive
same,Potency,[15],inactive
same,Potency,[16],inactive
CS(=O)(=O)Nc1ccc([N+](=O)[O-])cc1Oc1ccccc1,Potency,[1],inactive
same,Potency,[2],inactive
same,Potency,[3],inactive
same,Potency,[4],inactive
same,Potency,[5],inactive
same,Potency,[6],inactive
same,Potency,[7],inactive
same,Potency,[8],inactive
same,Potency,[9],inactive
same,Potency,[10],inactive
same,Potency,[17],inactive
same,Potency,[14],inactive
same,Potency,[19],inactive
same,Potency,[15],inactive
same,Potency,[16],inactive
c1ccc2sc(SSc3nc4ccccc4s3)nc2c1,"activity change, negative = cytotoxicity",[1],22.3% [at 19 µM]
same,activity change,[2],"-1.6% [at 11.8 µM, stronger effect = higher value]"
same,activation,[3],4.25% [at 15.8 µM]
same,activation,[4],0.255% [at 11.8 µM]
same,activation,[5],13.9% [at 13.5 µM]
same,activation,[6],-0.548% [at 13.6 µM]
same,"activity change, negative = cytotoxicity",[7],-2.64% [at 13.5 µM]
same,"activity change, negative = cytotoxicity",[8],0.0229% [at 13.5 µM]
same,"activity change, negative = cytotoxicity",[9],-1.21% [at 13.5 µM]
same,activation,[10],0.366% [at 13.5 µM]
same,activation,[17],-0.0759% [at 19 µM]
same,"activity change, negative = inhibition",[18],0.327% [at 18.9 µM]
same,"activity change, negative = inhibition",[14],1.66% [at 19 µM]
same,activation,[19],0.998% [at 19 µM]
same,activation,[15],10.5% [at 19 µM]
same,"activity change, negative = inhibition",[16],5.58% [at 18.9 µM]
c1ccc(-c2ccccn2)nc1,Potency,[1],inactive
same,Potency,[2],inactive
same,Potency,[3],inactive
same,Potency,[4],inactive
same,Potency,[5],inactive
same,Potency,[6],inactive
same,Potency,[7],inactive
same,Potency,[8],inactive
same,Potency,[9],inactive
same,Potency,[10],inactive
same,Potency,[11],inactive
same,Potency,[12],inactive
same,Potency,[13],inactive
same,Potency,[17],inactive
same,Potency,[18],inactive
same,Potency,[19],inactive
same,Potency,[15],inactive

# Reference: PubChem BioAssay (Tox21)
